We go through 31 compounds from PubChem BioAssay (NCATS).

Assay [1] concerns the target Rap guanine nucleotide exchange factor 3 (Homo sapiens) (UniProt O95398). The assay is described as follows: Confirmatory qHTS for antagonist of cAMP-regulated guanine nucleotide exchange factor 3 (EPAC1) (AID 1645880). Further: nearly all actives have a fitted effect of over 55% in size. Further: potency means the concentration at half of the fitted maximal effect. In outline:
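Released BODIPY-GDP fluoresces less than Rap1-bound BODIPY-GDP; the signal is followed at 480/540 nm at 5-min intervals over 30 min, after 5 min at room temperature. Reactions contain 100 nM EPAC1, 250 nM RAP1B-BODIPY-GDP and 50 uM GDP; results are normalized to ATA and DMSO.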

The target is the same in assay [2]. Description: Confirmatory qHTS for agonist of cAMP-regulated guanine nucleotide exchange factor 3 (EPAC1) (AID 1645881; further: nearly all actives have a fitted effect of over 75% in size; further: potency means the concentration at half of the fitted maximal effect;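 on activation: EPAC1 catalysed release of BODIPY-GDP from Rap1B seen as fluorescence loss; 100% = effect of cAMP agonist control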). (In qHTS, concentration-response curves come from the screen itself.)
Assay [3] has as its target Rap guanine nucleotide exchange factor 4 (Homo sapiens) (UniProt Q8WZA2). The assay is described as follows: Confirmatory qHTS for agonist of cAMP-regulated guanine nucleotide exchange factor 4 (EPAC2) (AID 1645884).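 Further: nucleotide exchange releases bodipy-GDP from Rap1 and this lowers its fluorescence; nearly all actives have a fitted effect of over 65% in size.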 Further: potency means the concentration at half of the fitted maximal effect. On activation: on the % scale 0 is the no-effect control and ±100 the full control effect.
Assay [4] has the same target. Description: Confirmatory qHTS for antagonist of cAMP-regulated guanine nucleotide exchange factor 4 (EPAC2) (AID 1645885). Further: nearly all actives have a fitted effect of over 25% in size. Further: potency means the concentration at half of the fitted maximal effect. On activity change, negative = inhibition: on the % scale 0 is the no-effect control and ±100 the full control effect.
In assay [5] the target is Rap guanine nucleotide exchange factor 3 (Homo sapiens) (UniProt O95398). The assay is described as follows: Counterscreen qHTS for antagonist of cAMP-regulated guanine nucleotide exchange factor 3 (EPAC1) (AID 1645888). Further: % of control where 0% means no effect. An outline of the steps:
(§1)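 Rap1B–BODIPY-GDP (250 nM) with 50 uM GDP; compounds pin-transferred to 9.74 nM–152 uM final (activator) or from 7.32 nM upwards (inhibitor). Fluorescence Ex/Em 480/540 nm read at 5 and 30 min, then after adding cAMP or buffer, at room temperature.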

Assay [6] shares this target. The assay is described as follows: Counterscreen qHTS for agonist of cAMP-regulated guanine nucleotide exchange factor 3 (EPAC1) (AID 1645889). Further: nearly all actives have a fitted effect of over 40% in size. Further: potency means the concentration at half of the fitted maximal effect. On activation: % of control where 0% means no effect. In outline:
as §1
Background: Counterscreens check selectivity or assay interference.

SMILES strings stand for the structures. Inconclusive results are not listed. Unmarked numbers belong to inactive results. Active and inactive are the calls of the source. The call rests on the fitted dose curve; in most records, active means well fitted curve in the direction sought with a large enough effect; inconclusive means small, poorly fitted or top-dose-only effect, or another doubt; inactive means no such curve, though single readings can be large; an effect the other way counts as inactive or inconclusive.

Chain of Rap guanine nucleotide exchange factor 3 (Homo sapiens) (O95398 whole entry, looked up): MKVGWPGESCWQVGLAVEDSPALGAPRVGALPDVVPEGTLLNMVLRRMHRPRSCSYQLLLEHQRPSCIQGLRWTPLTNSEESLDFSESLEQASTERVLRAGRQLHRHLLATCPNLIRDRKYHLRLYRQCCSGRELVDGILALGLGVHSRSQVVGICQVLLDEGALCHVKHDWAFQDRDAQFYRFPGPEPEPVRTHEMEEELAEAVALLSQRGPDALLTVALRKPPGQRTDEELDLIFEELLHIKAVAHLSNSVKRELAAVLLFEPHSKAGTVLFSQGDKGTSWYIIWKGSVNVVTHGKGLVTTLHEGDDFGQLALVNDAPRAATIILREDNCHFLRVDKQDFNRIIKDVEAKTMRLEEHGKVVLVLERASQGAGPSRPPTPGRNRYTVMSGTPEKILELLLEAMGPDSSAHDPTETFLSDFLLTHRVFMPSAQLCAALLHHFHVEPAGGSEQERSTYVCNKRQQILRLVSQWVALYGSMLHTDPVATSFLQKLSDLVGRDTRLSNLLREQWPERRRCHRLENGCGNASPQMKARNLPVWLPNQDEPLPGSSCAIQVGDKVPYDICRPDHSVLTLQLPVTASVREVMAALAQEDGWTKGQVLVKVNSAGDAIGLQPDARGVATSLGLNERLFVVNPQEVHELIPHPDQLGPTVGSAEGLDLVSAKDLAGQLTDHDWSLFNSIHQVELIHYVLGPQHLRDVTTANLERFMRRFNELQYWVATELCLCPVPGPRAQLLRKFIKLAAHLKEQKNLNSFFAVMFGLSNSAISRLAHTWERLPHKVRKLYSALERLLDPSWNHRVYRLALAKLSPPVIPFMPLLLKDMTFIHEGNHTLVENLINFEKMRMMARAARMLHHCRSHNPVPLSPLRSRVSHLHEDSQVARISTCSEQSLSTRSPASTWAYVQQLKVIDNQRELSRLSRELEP
Chain of Rap guanine nucleotide exchange factor 4 (Homo sapiens) (Q8WZA2 whole entry, looked up): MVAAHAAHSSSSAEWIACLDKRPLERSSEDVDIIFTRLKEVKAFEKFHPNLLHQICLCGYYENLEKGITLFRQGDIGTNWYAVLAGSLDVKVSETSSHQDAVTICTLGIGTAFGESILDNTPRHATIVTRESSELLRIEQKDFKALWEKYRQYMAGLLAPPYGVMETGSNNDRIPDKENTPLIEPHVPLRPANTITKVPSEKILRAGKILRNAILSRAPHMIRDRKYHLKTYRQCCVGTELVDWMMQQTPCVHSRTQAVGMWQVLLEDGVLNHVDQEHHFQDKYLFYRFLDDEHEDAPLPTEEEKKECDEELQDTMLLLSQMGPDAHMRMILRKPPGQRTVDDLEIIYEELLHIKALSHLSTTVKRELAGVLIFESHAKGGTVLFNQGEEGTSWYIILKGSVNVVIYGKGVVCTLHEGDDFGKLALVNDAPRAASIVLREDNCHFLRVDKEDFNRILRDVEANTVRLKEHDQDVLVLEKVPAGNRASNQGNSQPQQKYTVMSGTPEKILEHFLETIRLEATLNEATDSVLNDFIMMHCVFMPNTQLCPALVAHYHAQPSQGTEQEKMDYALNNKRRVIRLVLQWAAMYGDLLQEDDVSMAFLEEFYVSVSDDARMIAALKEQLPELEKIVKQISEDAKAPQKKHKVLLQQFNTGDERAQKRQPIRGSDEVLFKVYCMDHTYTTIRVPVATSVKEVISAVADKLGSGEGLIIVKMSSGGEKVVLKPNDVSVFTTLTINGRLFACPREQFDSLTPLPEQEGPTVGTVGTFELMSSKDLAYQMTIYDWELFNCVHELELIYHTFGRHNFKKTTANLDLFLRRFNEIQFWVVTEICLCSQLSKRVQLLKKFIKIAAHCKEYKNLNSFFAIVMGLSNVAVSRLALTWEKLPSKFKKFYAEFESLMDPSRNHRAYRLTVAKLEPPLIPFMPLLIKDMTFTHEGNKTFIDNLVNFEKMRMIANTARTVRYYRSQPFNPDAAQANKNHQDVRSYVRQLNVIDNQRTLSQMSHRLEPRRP

As to `CN(C)c1ccc(/C=C/C(=O)c2ccc3c(c2)OCO3)cc1`, the Potency entry in assay [1] and in assay [5] was “inactive” in each case. Moreover, the Potency in assay [2] was 112 µM (active); in assay [3] it was 112 µM (active); in assay [4], 37.9 µM (active); in assay [6], 79.4 µM (active).
Turning to `O=C(COC(=O)c1cccc(-n2cnnn2)c1)c1ccc(F)cc1`, the Potency result in assay [1], in assay [2] and in assay [4] was “inactive” throughout. Also, the activation in assay [3] is 8.21% [at 17.1 µM, percent relative to cAMP agonist control]; in assay [6], 4.41% [at 30.8 µM]. In addition, the activity change, negative = inhibition in assay [5] is -3.01% [at 30.8 µM].
Regarding `C=CCOC(=O)C1=C(C)Nc2nnnn2C1c1cccs1` (stereo unspecified), the Potency result in assay [1], in assay [2], in assay [3], in assay [4], in assay [5] and in assay [6] was “inactive” throughout.
Regarding `Cc1nc(-c2cccc(NC(=O)Cc3ccccc3)c2)cs1`, the Potency result in assay [1], in assay [2] and in assay [4] was “inactive” in each case. Also, the activation is 1.14% [at 17.1 µM, percent relative to cAMP agonist control] in assay [3] and 2.08% [at 30.8 µM] in assay [6]. Further, the activity change, negative = inhibition in assay [5] was -17.6% [at 30.8 µM].
For `COc1nc(C)cc(C)c1S(=O)(=O)c1ccccc1C`, the Potency entry in assay [1], in assay [2], in assay [3], in assay [4], in assay [5] and in assay [6] was “inactive” throughout.
As to `Cc1ccc(F)c(NC(=O)/C(C#N)=C(\O)c2ccc(C(C)(C)C)cc2)c1`, the Potency in assay [1] was 8.91 µM (active). Further, the Potency entry in assay [2] and in assay [4] was “inactive” in each case. Moreover, the activation in assay [3] was -11.9% [at 17.1 µM, percent relative to cAMP agonist control]; in assay [6] it was 14.8% [at 30.8 µM]. Further, the activity change, negative = inhibition in assay [5] is 8.44% [at 30.8 µM].
As to `O=c1oc(-c2ccccc2)c(-c2ccccc2)c2ccccc12`, the Potency result in assay [1], in assay [2], in assay [3], in assay [4], in assay [5] and in assay [6] was “inactive” throughout.
Consider `CCCS(=O)(=O)N1CCC(C(=O)NCCN2CCCC2)CC1`, for which the Potency entry in assay [1], in assay [2] and in assay [4] was “inactive” each time. Besides, the activation in assay [3] was 10.1% [at 17.1 µM, percent relative to cAMP agonist control]; in assay [6], 25.6% [at 30.8 µM]. In assay [5], the activity change, negative = inhibition is -10.8% [at 30.8 µM].
Take `Cc1nc(SC(C)C(=O)NCC2CCCO2)c2cc(-c3ccccc3)sc2n1` (stereo unspecified): the Potency result in assay [1], in assay [2], in assay [3], in assay [4], in assay [5] and in assay [6] was “inactive” each time.
For `CCCCNC(=O)NC12CC3CC(CC(C3)C1)C2`, the Potency result in assay [1], in assay [2], in assay [3], in assay [4], in assay [5] and in assay [6] was “inactive” each time.
For the compound `COc1ccccc1CCc1nnc(CCC(=O)N(C)Cc2cccc3ncccc23)o1`, the Potency result in assay [1], in assay [2], in assay [3], in assay [4], in assay [5] and in assay [6] was “inactive” throughout.
On to `NN=C1c2ccccc2C(=O)C1C(=O)C(c1ccccc1)c1ccccc1` (stereo unspecified), for which the Potency in assay [1] is 42.6 µM (active). Moreover, the Potency result in assay [2], in assay [3], in assay [4], in assay [5] and in assay [6] was “inactive” each time.
`COc1ccc(/C=C/C(=O)c2ccncc2)c2ccccc12`: the Potency result in assay [1], in assay [2] and in assay [4] was “inactive” throughout. The activation is -6.66% [at 17.1 µM, percent relative to cAMP agonist control] in assay [3] and 15.3% [at 30.8 µM] in assay [6]. Further, the activity change, negative = inhibition in assay [5] was -0.831% [at 30.8 µM].
With `O=C(/C=C/c1ccc([N+](=O)[O-])cc1)Nc1cccc(C(=O)Nc2ccccc2C(=O)O)c1`, the Potency in assay [1] is 22.4 µM (active). Also, the Potency entry in assay [2] and in assay [4] was “inactive” in each case. Also, the activation was -2.89% [at 17.1 µM, percent relative to cAMP agonist control] in assay [3] and 4.73% [at 30.8 µM] in assay [6]. Moreover, in assay [5], the activity change, negative = inhibition is 0.771% [at 30.8 µM].
For `Cc1ccc(CNC(=O)c2ccc3c(=O)[nH]c4c(C(=O)NCC5CCCO5)sc(=S)n4c3c2)cc1` (stereo unspecified), the Potency in assay [1] was 84.9 µM (active). Also, the Potency entry in assay [2], in assay [3], in assay [4], in assay [5] and in assay [6] was “inactive” throughout.
For the compound `COc1cnc(-c2ccccn2)nc1Oc1c(C)cccc1C`, the Potency result in assay [1], in assay [2], in assay [3], in assay [4], in assay [5] and in assay [6] was “inactive” each time.
For the compound `CC1=CC=CC2=NC(=O)CC(C)(C(=O)N(CC(=O)NC(C)C)C3CCCC3)N12` (stereo unspecified), the Potency result in assay [1], in assay [2] and in assay [4] was “inactive” throughout. Moreover, the activation in assay [3] is 3.39% [at 17.1 µM, percent relative to cAMP agonist control]; in assay [6], 26.5% [at 30.8 µM]. In assay [5], the activity change, negative = inhibition is -13.5% [at 30.8 µM].
As to `CCN1/C(=C/C(C)=C/c2sc3ccccc3[n+]2CC)Sc2ccccc21`, the Potency in assay [1] was 50.1 µM (active). In addition, the Potency entry in assay [2] and in assay [4] was “inactive” each time. Also, the activation was 8.04% [at 17.1 µM, percent relative to cAMP agonist control] in assay [3] and 12.5% [at 30.8 µM] in assay [6]. In addition, the activity change, negative = inhibition in assay [5] is 12.4% [at 30.8 µM].
Consider `CC(=O)NC(c1ccco1)c1cc(Cl)c2cccnc2c1O` (stereo unspecified), for which the Potency entry in assay [1], in assay [2], in assay [3], in assay [4], in assay [5] and in assay [6] was “inactive” each time.
Regarding `COc1ccc(C(=O)Nc2cccc(/C=C(\CCC(=O)O)c3nc4ccccc4s3)c2)cc1`, in assay [1], the Potency was 21.3 µM (active). Moreover, the Potency entry in assay [2], in assay [3], in assay [4], in assay [5] and in assay [6] was “inactive” throughout.
On to `Clc1ccc(-c2cc3ccccc3nc2N2CCOCC2)cc1`, for which the Potency entry in assay [1], in assay [2], in assay [3], in assay [4], in assay [5] and in assay [6] was “inactive” in each case.
With `CN(CC(=O)Nc1cccc(F)c1)C(=O)CN1c2cccc3cccc(c23)S1(=O)=O`, the Potency in assay [1] is 75.7 µM (active). Besides, the Potency result in assay [2], in assay [3], in assay [4], in assay [5] and in assay [6] was “inactive” each time.
`CC1=NN(c2nc(-c3ccc(Cl)cc3)cs2)C(=O)C1`: in assay [1], the Potency is 25.1 µM (active). The Potency result in assay [2] and in assay [4] was “inactive” each time. Besides, the activation in assay [3] is 4.56% [at 17.1 µM, percent relative to cAMP agonist control]; in assay [6], 11% [at 30.8 µM]. Besides, in assay [5], the activity change, negative = inhibition was -0.482% [at 30.8 µM].
As for `O=[N+]([O-])c1cc([N+](=O)[O-])c2nonc2c1Nc1ccc(O)cc1`, the results for the Potency in assay [1] and in assay [4] were 75.7 µM (active) and 42.6 µM (active), respectively. Moreover, the Potency entry in assay [2], in assay [3], in assay [5] and in assay [6] was “inactive” in each case.
With `Cc1ccc(S(=O)(=O)Nc2ccccc2N2CCCCC2)cc1`, the Potency entry in assay [1], in assay [2] and in assay [4] was “inactive” throughout. Also, the activation was 1.85% [at 17.1 µM, percent relative to cAMP agonist control] in assay [3] and 18.9% [at 30.8 µM] in assay [6]. Further, the activity change, negative = inhibition in assay [5] was -22.5% [at 30.8 µM].
As to `CCC(NS(=O)(=O)c1ccc2c(c1)NC(=O)C(C)C(=O)N2)c1cccs1` (stereo unspecified), the Potency entry in assay [1], in assay [2], in assay [3], in assay [4], in assay [5] and in assay [6] was “inactive” in each case.
With `C=CC[C@@H](CC(=O)NCCO)C(=O)N[C@@H](C)COC(=O)[C@H](CC=C)CC(=O)OC(C)(C)C`, the Potency entry in assay [1], in assay [2] and in assay [4] was “inactive” throughout. Moreover, the activation in assay [3] is -2.5% [at 17.1 µM, percent relative to cAMP agonist control]; in assay [6], -7.04% [at 30.8 µM]. For the same compound, the activity change, negative = inhibition in assay [5] is 2.15% [at 30.8 µM].
Take `N#Cc1c(-c2ccccc2)nc(SCc2cccc(Cl)c2)[nH]c1=O`: the Potency in assay [1] is 67.5 µM (active); in assay [4], 37.9 µM (active). For the same compound, the Potency result in assay [2], in assay [3], in assay [5] and in assay [6] was “inactive” each time.
`COC(=O)c1cc(OC)nc2ccc(Br)cc12`: the Potency entry in assay [1], in assay [2], in assay [3], in assay [4], in assay [5] and in assay [6] was “inactive” throughout.
Take `CC(=O)NC(c1ccc(C)cc1)c1cc(Cl)c2cccnc2c1O` (stereo unspecified): the Potency entry in assay [1], in assay [2], in assay [3], in assay [4], in assay [5] and in assay [6] was “inactive” each time.
`O=CN1N=C(c2ccccc2)CC1c1ccc(Cl)cc1` (stereo unspecified): the Potency result in assay [1], in assay [2], in assay [3], in assay [4], in assay [5] and in assay [6] was “inactive” each time.
